IL1B secr inh: blocks inflammasome-driven IL-1 beta release; THP-1 LPS/ATP IL-1B secretion, AlphaLISA, 16 h; hits give low values; activity change, % at 57.5 µM; 360,000 compounds, 4.7% hits; AID 743279; in the data active = activity change below about -50%; inconclusive = mostly about -30% to -49%
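Secreted IL-1B measured by AlphaLISA bead assay after 16 h compound exposure of THP-1 cells; compounds (final up to 57.5 uM) added 1 h before LPS (250 ng/mL) and ATP (1.25 mM) stimulation; lower signal means less secretion.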
DT40 TDP1 CPT: DT40-hTDP1 cell growth loss with CPT | chicken DT40 Tdp1-/-;hTDP1 cells + 20 nM CPT, ATP luminescence, 48 h | Potency, µM (highest dose often 46.2 µM), for inactives: at the highest dose activity change, negative = growth inhibition, hits mostly inhibitors | 420,000 compounds, 12% hits; also: potency is read from the fitted curve at half-maximal effect; nearly all actives have a fitted effect of over 55% in size
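Chicken DT40 Tdp1-/- cells stably complemented with human TDP1 were seeded at 400 cells/well in medium containing 20 nM camptothecin, exposed to pin-transferred compounds, and grown at 37 °C for at least 48 hr. Viability was read as ATP luminescence.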
HT1080 IDH1KD tx: toxicity to HT-1080 IDH1 knockdown cells (counter line) | 360,000 compounds, 2% hits | Potency, µM (series often up to 46.1 µM), without a hit: at the highest dose activity, negative = toxicity, most hits filed as cytotoxic | HT-1080 IDH1 knockdown viability, ATP luminescence, 48 h;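 also: potency is read from the fitted curve at half-maximal effect; 0% = DMSO wells and -100% = cell-free medium wells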
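Assay cells: HT-1080 with IDH1 knockdown, 750 per well, RPMI/5% FBS. Exposure: 48 h at 37 °C following 2 h pre-incubation. Read: CellTiter-Glo luminescence; fitted concentration-response, curve class assigned.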
DT40 TDP1 no CPT: qHTS for Inhibitors of human tyrosyl-DNA phosphodiesterase 1 (TDP1): qHTS in cells in absence of CPT. DT40 Tdp1-/- hTDP1 cells, no CPT, ATP luminescence, 48 h. Potency, µM (titrated, usually from 46.2 µM), inactives show top-dose activity change, negative = growth inhibition, actives largely listed as inhibitors. 420,000 compounds, 15% hits; also: potency is read from the fitted curve at half-maximal effect; nearly all actives have a fitted effect of over 55% in size
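Chicken DT40 Tdp1-/- cells complemented with human TDP1, screened without camptothecin (DMSO vehicle only), 400 cells/well. Compounds pin-transferred, cells incubated at 37 °C for at least 48 hr. Growth read as ATP-dependent luminescence (CellTiter-Glo, 30 min at RT).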
HT1080-NT tox: kills 2HG-producing HT-1080-NT fibrosarcoma cells | HT-1080-NT fibrosarcoma viability, CellTiter-Glo ATP luminescence, 48 h | Potency, µM (titrated, usually from 46.1 µM), for inactives: at the highest dose activity, negative = less viability, hits mostly cytotoxic | 360,000 compounds, 1.6% hits | AID 686970;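 also: NT is the 2HG producing partner of a matched IDH1 knockdown line; potency is read from the fitted curve at half-maximal effect; 0% = DMSO-treated cells and -100% = media-only wells without cells; nearly all actives have a fitted effect of over 55% in size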
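HT-1080-NT fibrosarcoma cells (2HG-overproducing), 750 cells/well in RPMI with 5% FBS, dosed after 2 h and incubated 48 h at 37C. CellTiter-Glo luminescence normalized to DMSO and no-cell wells; concentration-response curves fitted and classed.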
* = called active by the depositor; ? = inconclusive; . = no result shown. The list is not random: actives were taken first. Their share in the collection is about 19%. Unless noted, calls follow the shape of the dose curve; as a rule, active = well fitted curve in the direction sought with a large enough effect; inconclusive = small, poorly fitted or top-dose-only effect, or another doubt; inactive = no such curve, though single readings can be large; an effect the other way counts as inactive or inconclusive. Unless noted, % is scaled to controls: 0 for no effect and ±100 for the full control effect.

SMILES	IL1B secr inh	DT40 TDP1 CPT	HT1080 IDH1KD tx	DT40 TDP1 no CPT	HT1080-NT tox
CCc1nnc(N/N=C/c2ccc(N3CCC(C)CC3)c([N+](=O)[O-])c2)n1N	59	?	33µM*	?	?
CCCCCCN1C[C@H](n2cc(C3CC3)nn2)[C@@H](O)C[C@@H]1c1ccc(Cl)cc1	36	?	-1%	?	-1%
CCc1ccc(CNC(=O)Cc2ccc(NC(=O)C3=C(C)OCCS3)cc2)cc1	44	1.2µM*	1.3µM*	1.3µM*	0.82µM*
COc1ccc(C(=O)CCN2CCC(C)CC2)cc1	8	13µM*	?	12µM*	?
CC1CC(C)CN(C(=O)c2ccc3c(c2)OCCO3)C1 (stereo unspecified)	18	?	-2%	?	-2%
CC(C)N1CCSC1=S	17	8%	2%	6%	11%
Cc1ccc(C(=O)Nc2ncc(Cc3ccc(SC(F)F)cc3)s2)cc1	0	1.2µM*	2.6µM*	1.3µM*	1.8µM*
CN(C)CCNc1ncnc2oc(-c3ccccc3)c(-c3ccccc3)c12	-70*	?	-3%	?	-6%
c1cncc(Nc2c3ccccc3nc3ccccc23)c1	-94*	?	?	15µM*	?
COC(=O)c1ccc(/C=C/C(=O)c2cccc(OC)c2)cc1	-101*	?	23µM*	23µM*	?
Cc1oc(-c2cccs2)nc1CNC[C@H]1O[C@@H](n2cnc3c(N)ncnc32)[C@H](O)[C@@H]1O	8	-19%	9%	-19%	15%
O=C(c1ccc(Cl)c(S(=O)(=O)N2CCCCC2)c1)N1CCCCC1	36	?	0%	-26%	-5%
CN(c1ccccc1)S(=O)(=O)c1ccc(Cl)c(C(=O)NCC(c2ccco2)N2CCCC2)c1 (stereo unspecified)	-1	13µM*	-1%	13µM*	0%
Cc1ccc(S(=O)(=O)c2nc(-c3ccccc3F)oc2N2CCCCC2)cc1	.	?	.	15µM*	.
Cc1c(C(=O)N(C)Cc2ccc(F)cc2)sc(=O)n1Cc1ccc(Cl)c(Cl)c1	0	?	?	23µM*	-24%
O=C(Nc1ccccc1)SC1CCCCC1	-14	0%	1%	-25%	1%
OC(C1=C/C(=C\c2ccncc2)c2ccccc21)c1ccncc1 (stereo unspecified)	.	11µM*	.	11µM*	.
CCc1ccc(O)c(C(=O)c2cnc3cc(-c4ccc(C)cc4)nn3c2)c1	.	?	.	-5%	.
CCCOC(=O)c1ccc(NC(=O)c2ccccc2OC)cc1	0	?	-24%	?	-10%
COc1ccc(CCNC(=O)c2nc(-c3ccc(Cl)cc3)n3c2CCCCC3)c(OC)c1	.	10µM*	.	9.2µM*	.
CCCCCCCCN1C(=O)[C@H](CC(=O)N2CCCC2)C[C@@]2(C(=O)OC)CCCCC=C12	-17	16µM*	?	18µM*	?
Oc1cccc(/C=N/Nc2cc(N3CCOCC3)nc(N3CCOCC3)n2)c1	-54*	16µM*	3%	15µM*	-3%
COC(=O)C1CCN(C(=O)CN2C(=O)c3ccccc3S2(=O)=O)CC1	-20	?	9%	-3%	?
N#CC1=C(SCC(N)=O)NC2=C(C(=O)c3ccccc32)C1c1ccc(Cl)cc1 (stereo unspecified)	-52*	29µM*	5%	16µM*	-1%
CCOC(=O)C1=CCN(S(=O)(=O)c2ccc(F)cc2)C1c1ccc(Br)cc1 (stereo unspecified)	-28	?	?	?	?
SMILES	IL1B secr inh	DT40 TDP1 CPT	HT1080 IDH1KD tx	DT40 TDP1 no CPT	HT1080-NT tox
Cc1cccc(NC(=O)C2CCCN(S(=O)(=O)c3c(C)n[nH]c3C)C2)c1 (stereo unspecified)	.	-6%	.	?	.
Cc1c(C)c2ccc(OCC(=O)N3CCN(C(=O)C4COc5ccccc5O4)CC3)cc2oc1=O (stereo unspecified)	-7	?	-13%	2.3µM*	1%
Cc1ccc(CNC(=O)c2ccc3c(c2)CCN3S(=O)(=O)c2ccc(Br)cc2)cc1	.	-18%	.	-24%	.
O=C(NCCCN1CCOCC1)C(=O)N/N=C/c1c2ccccc2cc2ccccc12	47	?	?	21µM*	?
Cc1ccc(NC(=O)Cn2c(O)c(N=NC(=O)c3cc4ccccc4cc3O)c3ccccc32)cc1	-95*	7.3µM*	?	7.3µM*	21µM*
Cc1nc(N2CCN(S(=O)(=O)c3cccs3)CC2)c2c(-c3ccccc3)c(C)sc2n1	27	?	-21%	13µM*	-8%
OC[C@@H](O)C1OC2NC(=S)OC2C1O (stereo partly specified)	11	8%	4%	-7%	2%
O=C(Cc1ccsc1)N1CCN(S(=O)(=O)c2ccccc2F)CC1	15	-16%	1%	-1%	-8%
COC(=O)c1ccc(NC(=O)c2cc(-c3ccccn3)nc3ccccc23)cc1	19	3%	18%	-14%	4%
Cc1ccc(C(C)C)c(OCCCNCc2cccnc2)c1	-6	?	-3%	?	5%
CN(C)S(=O)(=O)c1cccc(NC(=O)c2ccc(-n3cncn3)c([N+](=O)[O-])c2)c1	5	?	-1%	-12%	4%
CCCN1CCN(c2ncnc3sc(C(=O)Nc4cccc(Cl)c4C)c(C)c23)CC1	.	?	.	21µM*	.
COc1ccc(C=O)cc1COc1ccccc1F	56	?	?	?	-18%
Clc1ccc2nc(-c3ccccc3)c(Cc3ccsc3)n2c1	65	-5%	6%	?	-6%
CCOC(=O)c1c(NC(=O)c2ccc(-n3cnnn3)cc2)sc2c1CCCC2	0	12µM*	14%	16µM*	9%
COc1ccc(OC)c(C=C2CCc3ccccc3C2=O)c1	-2	21µM*	?	?	?
CCOC(=O)Cc1csc(NC(=O)Cn2cnc3c2c(=O)n(C)c(=O)n3C)n1	13	16µM*	0%	-80%	9%
O=C(NC1CCCCC1)c1cc(-c2ccccn2)nc2ccccc12	15	?	-21%	?	-15%
CCOC(=O)c1ccc(N/C(=N\S(=O)(=O)c2ccc(F)cc2F)c2ccccc2)cc1	-5	?	-1%	?	1%

Source: PubChem BioAssay
